Only some compounds are listed: those with a hit (about 10% of all), similar ones and a draw of the others.
NPR1 antag: Natriuretic polypeptide receptor (hNpr1) antagonism - Primary qHTS. Potency, µM (titrated, usually from 46.3 µM), without a hit: at the highest dose activity change, negative = inhibition, actives largely listed as inhibitors. 1.6% of 76,000 active. Atrial natriuretic peptide receptor 1 (Homo sapiens), P16066. HEK293 hNpr1 GloSensor cGMP, ANP-stimulated luminescence. AID 1347048, 2019; calls by dose curve; note: nearly all actives have a fitted effect of over 60% in size
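Compound pre-incubated 30 min at room temperature on GloSensor-loaded HEK293 cells stably carrying hNpr1 and the pGS-40F cGMP biosensor. Stimulation uses hNppA at 0.1 nM final; luminescence is taken at baseline and 20 min post-agonist.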
NIH3T3 tox: Cytotoxic Profiling in NIH 3T3 Cell Line of Diverse Libraries Using Quantitative High-Throughput Screening; Potency, µM (series often up to 96.7 µM), inactives show at the top dose activity change, negative = cytotoxicity, actives largely listed as inhibitors; AID 1345082, 2018; 4.3% of 94,000 active; NIH 3T3 viability, CellTiter-Glo ATP luminescence, 48-72 h; note: nearly all actives have a fitted effect of over 55% in size
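Mouse fibroblast NIH 3T3 cells, 400 per well, received compound via pintool and were incubated for 48 or 72 hr prior to CellTiter-Glo ATP luminescence measurement.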
Luciferase inh: Firefly luciferase inhibition profiling of diverse chemical library using quantitative high-throughput screening. Luciferin 4-monooxygenase (Photinus pyralis), P08659. purified P. pyralis luciferase, luminescence, biochemical. Potency, µM (top dose mostly 115 µM), usual class: inhibitors. 2.5% of 76,000 active; note: nearly all actives have a fitted effect of over 65% in size
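FLuc 10nM, D-luciferin 10uM, ATP 10uM, Mg acetate 10mM, Tris acetate pH 7.5, Tween/BSA; cpd qHTS; enzyme added last; CCD luminescence.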
HEK cytotox: Cytotoxic Profiling in HEK 293 Cell Line of Diverse Libraries Using Quantitative High-Throughput Screening; HEK 293 viability, ATP luminescence (CellTiter-Glo), 48-72 h; Potency, µM (top dose mostly 115 µM), without a hit: at the highest dose activity change, negative = cytotoxicity, most hits filed as inhibitors; 6.6% of 94,000 active; note: nearly all actives have a fitted effect of over 60% in size
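HEK 293 cells seeded at 250 cells/well were exposed to compound for 48 or 72 hr at 37 degree Celsius. Viability taken as ATP content by CellTiter-Glo luminescence.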
GPT2 inhibitor: Primary qHTS assay for inhibitors of Glutamate pyruvate transaminase 2 (GPT2) | Alanine aminotransferase 2 (Homo sapiens), Q8TD30 | Recombinant GPT2, coupled pyruvate oxidase/HRP Amplex Red fluorescence | Potency, µM (titrated, usually from 57.7 µM), for the others: at the top dose activity change, negative = inhibition, actives largely listed as inhibitors | 0.25% of 100,000 active; note: nearly all actives have a fitted effect of over 60% in size
Target sequence (Q8TD30 whole entry, looked up): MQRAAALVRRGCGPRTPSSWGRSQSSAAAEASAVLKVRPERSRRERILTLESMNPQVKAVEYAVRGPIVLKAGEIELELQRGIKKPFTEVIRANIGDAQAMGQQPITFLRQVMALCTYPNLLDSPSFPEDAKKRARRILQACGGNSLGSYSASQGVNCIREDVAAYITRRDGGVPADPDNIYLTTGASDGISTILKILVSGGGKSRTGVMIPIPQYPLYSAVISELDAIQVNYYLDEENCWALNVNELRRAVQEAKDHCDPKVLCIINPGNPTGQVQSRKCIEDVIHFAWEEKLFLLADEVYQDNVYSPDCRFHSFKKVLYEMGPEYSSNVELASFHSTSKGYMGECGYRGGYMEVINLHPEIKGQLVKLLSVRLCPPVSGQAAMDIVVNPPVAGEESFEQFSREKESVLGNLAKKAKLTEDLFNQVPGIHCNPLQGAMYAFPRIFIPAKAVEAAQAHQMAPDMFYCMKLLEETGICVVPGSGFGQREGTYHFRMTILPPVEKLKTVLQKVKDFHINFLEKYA
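Fluorescence read-out: pyruvate from GPT2 turnover coupled to pyruvate oxidase, HRP and Amplex Red (0.2mM ThPP, 0.2U/mL PO and HRP, 50uM Amplex final). Substrates 250uM a-KG, 2mM L-alanine; enzyme 10ng/uL; 30 min RT.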
* hit, by the source's call; i = inactive; ? = inconclusive; / = no result given; ! = repeats disagree; [ ] = dose if it differs, or a comment. Unless noted, calls come from the whole dose curve; as a rule, active = well fitted curve in the direction sought with a large enough effect; inconclusive = small, poorly fitted or top-dose-only effect, or another doubt; inactive = no such curve, though single readings can be large; an effect the other way counts as inactive or inconclusive. % is set by controls: 0 for no effect and ±100 for the full control effect; potency is the fitted concentration of half-maximal effect.

SMILES	NPR1 antag	NIH3T3 tox	Luciferase inh	HEK cytotox	GPT2 inhibitor
COc1ccccc1-c1cccc(CN2CCC(N[S+](=O)([O-])CCC(F)(F)F)CC2)c1	/	?	/	?	-5%
COCc1ncc(C)n1CCNC(=O)Nc1ccc(C)c(C)c1	0%	-13%	i	i	-8%
COCCOc1ccc2c(n1)CCN(C(=O)c1ccc(C(C)C)cc1)C2	-7%	?	16µM*	?	-9%
O=C(NCc1ccncc1)c1nc2c(o1)CCN(Cc1nccs1)CC2	-16%[70.6 µM]	-22%[138 µM]	i	?	-21%[88.5 µM]
CNC(=O)c1cc(C2CC2)nc2c1c(C1CCN(C(=O)C3CCCCC3)CC1)nn2C	/	-21%	/	-3%	/
COc1ccc(NC(=O)C2=NO[C@@H]3CN(CCc4ccccc4)C[C@H]23)cn1	1%[70.6 µM]	-23%[138 µM]	i	100µM*	i
CN(Cc1cc2n(n1)CCNC2)Cc1nc2ccsc2c(=O)[nH]1	-4%	?	i	-34%	1%
COc1ccccc1-c1cccc(C(=O)N2CCN([S+](=O)([O-])c3c(C)noc3C)CC2)c1	/	-26%	/	?	0%
COc1ccc(CNc2cc(Cl)nc3ccnn23)cc1	-24%[70.6 µM]	?	i	71µM*	5%[88.5 µM]
O=C(NC1CCCCC1)c1ccc2oc(-c3cccnc3Cl)nc2c1	/	-28%	/	-36%	i
CC1Oc2ccc(NC(=O)c3ccccc3F)cc2CN(Cc2ccccc2F)C1=O (configuration not stated)	0%	?	i	?	2%
CN(Cc1ccc(F)cc1)C(=O)c1cn(Cc2ccccc2C(F)(F)F)nn1	4%	?	i	7.9µM*	?
O=C(Nc1ccon1)c1cnc2n[nH]c(-c3ccccc3)c2n1	-5%[70.6 µM]	32µM*	i	?	i
CC#CCn1cc2c3c(cccc31)[C@H](CC(C)C)N[C@H](C(=O)NCCN1CCOCC1)C2	-10%[70.6 µM]	100µM*	i	?	1%[88.5 µM]
CCC(C)NC(=O)CN1CN(c2ccccc2)C2(CCN(C(=O)Nc3ccccc3C)CC2)C1=O (configuration not stated)	-1%	-15%	i	?	i
COc1ccc(N2CCN(c3nc(C(=O)NC4CC4)cs3)CC2)cc1	?	28µM*	i	32µM*	?
CC(C)NC(=O)N1Cc2[nH]cnc2C[C@H]1C(=O)NCc1ccc(Cl)cc1	-10%[70.6 µM]	-6%[138 µM]	i	-13%[172 µM]	1%[88.5 µM]
COc1ccc(Nc2ccnc(N3CCCC(C(=O)NCc4cccc(Cl)c4)C3)n2)cc1 (configuration not stated)	/	?	/	?	i
COc1ccccc1-c1cccc(CN2CCC(NC(=O)Cc3ccc(F)cc3)CC2)c1	/	32µM*	/	?	?
O=C(CN1C(=O)NC(c2ccc(Cl)cc2)C2=C1COC2=O)Nc1ccc2c(c1)CCC2 (configuration not stated)	-29%	25µM*	i	22µM*	4%
O=C(NCC1Cn2cccc2CN1Cc1ccccc1)c1ccccn1 (configuration not stated)	/	-23%	/	-13%	i
c1ccc(CCCc2noc(-c3ccc(N4CCCNCC4)nc3)n2)cc1	4%	?	?	22µM*	-2%
Fc1ccc(CN2Cc3[nH]cnc3C[C@H]2c2nc(-c3ccc(F)c(Cl)c3)no2)cc1	-25%[70.6 µM]	89µM*	?	?	-8%[88.5 µM]
CC(C)CN(C[C@H](O)[C@H](Cc1ccccc1)NC(=O)O[C@H]1CCOC1)S(=O)(=O)c1ccc(N)cc1	/	/	/	/	-4%
CC(C)(C)CC(=O)N1CCN2C(=O)c3cc(-c4ccc(Cl)cc4)ccc3NC(=O)[C@H]2C1	-14%	?	i	40µM*	-24%
SMILES	NPR1 antag	NIH3T3 tox	Luciferase inh	HEK cytotox	GPT2 inhibitor
Cc1nn2c(c1-c1ccccc1-c1ccccc1)N(C(=O)C1CCOCC1)CCC2	3%[70.6 µM]	?	i	-10%[172 µM]	0%[88.5 µM]
COc1ccc(-c2onc(C)c2C(=O)NCc2c(OC)cc(OC)cc2OC)cc1	-10%	?	i	32µM*	5%
O=C(NCCNC(=O)c1ccccn1)c1ccc(-c2cncnc2)cc1	/	-8%[138 µM]	/	3%[172 µM]	/
CS(=O)(=O)Nc1ccc(C2(C(=O)NCc3ccccc3Cl)CCCCC2)cc1	-18%	35µM*	i	?	i
CCn1nccc1C(=O)NC1CCN(c2cc(-c3ccccc3)[nH]n2)CC1	-15%	-14%	i	?	2%
O=C(c1ccc2cc[nH]c2c1)N1CCC2(CC1)N=C(c1cccc(Br)c1)NO2	?	?	i	?	1%
COCC(=O)N[C@H]1C[C@@H](Cc2cc(CN(C)Cc3ccccc3)on2)C1(C)C	-18%[70.6 µM]	?	i	?	?
Cc1cccc(-c2cccc(CCOc3cnc4c(ccn4CC(=O)O)c3)c2)c1	0%[70.6 µM]	?	i	?	?
Cc1noc(C)c1CC(=O)NC1CCCc2c1[nH]c1c(Cl)cccc21 (configuration not stated)	-11%	20µM*	i	?	4%
CC1(c2cccnc2)N(Cc2ccccc2)C(=O)OC12CCN(C(=O)COc1ccccc1)CC2 (configuration not stated)	1%	32µM*	i	-9%	1%
O=C(O)COc1ccc(-c2nccc3c2C(=O)N(Cc2ccccc2)CC(COc2ccc4cccnc4c2)O3)cc1 (configuration not stated)	2%	?	?	5%	-19%
O=C(c1nccc2ccccc12)N1CCC(n2cc(-c3nc(-c4ccccc4)no3)nn2)C1 (configuration not stated)	?	?	45µM*	28µM*	i
COc1ccc(F)cc1-c1ccc(CN2CCCCC2C(=O)NCc2cccnc2)cc1 (configuration not stated)	/	?	/	50µM*	/
O=C(NCCOc1cccnc1)c1cn(Cc2cccc(C(F)(F)F)c2)nn1	-1%	?	i	28µM*	-11%
NC(=O)Cc1c[nH]c2ncc(-c3ccc(F)cc3)cc12	1%[70.6 µM]	?	?	-7%[230 µM]	i
CNC(=O)c1cccc(-c2cnc3[nH]cc(CC(=O)N4CCCC4)c3c2)c1	-9%[70.6 µM]	?	i	?	i
Cc1noc(C)c1-c1cc2c(cc(C)n2C)c(Nc2ccncn2)n1	-18%[70.6 µM]	20µM*	i	?	?
CCc1nc(-c2c3n(c(=O)n(CC(=O)OC)c2=O)CCCC3)no1	4%	i	i	-3%	-17%
CN1CCC(OC2CCN(C(=O)c3ccc(F)c(F)c3)CC2)CC1	?	-21%	i	-20%	i
O=C(NC1CCN(c2ccnc3ccnn23)C1)c1ccc(Cl)cc1 (configuration not stated)	/	?	/	10µM*	i
Cc1cccc(-c2noc(-c3nc(C)no3)n2)c1	-3%	-12%	25µM*	-19%	?
